# Test results taken from PubChem BioAssay AID1907 (The Scripps Research Institute Molecular Screening Center, 2009).
# Among all 1,900 compounds or so, about 1,200 (63%) were called active. The set was probably picked from earlier hits. These entries were drawn from the full list. Values without a mark were called inactive. Cut-off read from the data, not from the text of the source: active = inhibition above about 22%; inactive = the rest.
# Test: rat intestinal IEC-6 viability loss – cell-based, luminescence, cytotoxicity control, confirmation (AID 1907);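 note: 0% = vehicle and 100% = reference cytotoxic drug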
# Conditions: IEC-6 rat intestinal epithelial viability, at 5 µM, active compounds read high
row,Compound,inhibition
1,Cc1cc2ccccn2c1C(C[N+](=O)[O-])c1c(F)cccc1Cl (stereo not drawn),10.8%
2,CC1=CC(=Cc2sc3ccccc3[n+]2C)C=C(C)O1,32.9% (active)
3,COc1cc(-n2c(=S)[nH]c3ccc(C)cc3c2=O)c(Cl)cc1Cl,-14.8%
